Source: PubChem BioAssay (NCATS)
Inconclusive results are not listed. Activity calls are given as the source filed them. The call rests on the fitted dose curve; in most records, active means well fitted curve in the direction sought with a large enough effect; inconclusive means small, poorly fitted or top-dose-only effect, or another doubt; inactive means no such curve, though single readings can be large; an effect the other way counts as inactive or inconclusive.

What was measured:
[1] = qHTS of pediatric cancer cell lines to identify multiple opportunities for drug repurposing: Primary screen for Saos-2 cells (AID 1347097); further: potency means the concentration at half of the fitted maximal effect; nearly all actives have a fitted effect of over 40% in size
How it was run: (§1)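 Plated cells (500-1,000 per well, growth media) were allowed to settle for 5 hours, treated with compound dilutions for 48 hours, then lysed with CellTiter-Glo for 15 min at room temperature before luminescence reading.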

[2] = qHTS of pediatric cancer cell lines to identify multiple opportunities for drug repurposing: Primary screen for LAN-5 cells (AID 1347100); further: potency means the concentration at half of the fitted maximal effect
How it was run: (§2)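 Cells (500-1,000/well) rested 5 h, then received compounds for 48 h; metabolically active cells were measured by CellTiter-Glo luminescence. Final concentrations spanned up to 46 µM (MIPE, 11-point) or 0.59 nM-46 µM (NPC, 8-point) in primary screens, 11-point in follow-ups.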

[3] = qHTS of pediatric cancer cell lines to identify multiple opportunities for drug repurposing: Primary screen for BT-12 cells (AID 1347101); further: potency means the concentration at half of the fitted maximal effect; nearly all actives have a fitted effect of over 25% in size
How it was run: as §2

[4] = qHTS of pediatric cancer cell lines to identify multiple opportunities for drug repurposing: Primary screen for MG 63 (6-TG R) cells (AID 1347105); further: nearly all actives have a fitted effect of over 50% in size; further: potency means the concentration at half of the fitted maximal effect
How it was run: as §1

[5] = qHTS of pediatric cancer cell lines to identify multiple opportunities for drug repurposing: Primary screen for Rh30 cells (AID 1347107); further: series mostly up to about 46 µM; nearly all actives have a fitted effect of over 75% in size
How it was run: as §2

[6] = qHTS of pediatric cancer cell lines to identify multiple opportunities for drug repurposing: Confirmatory screen for A673 cells (AID 1347110);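 further: potency means the concentration at half of the fitted maximal effect; cells exposed to compound for 48 h before the viability read; nearly all actives have a fitted effect of over 65% in size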
How it was run: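 Cells plated at 500-1,000/well were treated five hours later with multi-point dilutions up to 46 µM final. After two days, CellTiter-Glo was added and luminescence read.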

[7] = qHTS of pediatric cancer cell lines to identify multiple opportunities for drug repurposing: Confirmatory screen for BT-12 cells (AID 1347112); further: potency means the concentration at half of the fitted maximal effect; nearly all actives have a fitted effect of over 55% in size
How it was run: as §2

[8] = qHTS of pediatric cancer cell lines to identify multiple opportunities for drug repurposing: Confirmatory screen for DAOY cells (AID 1347114); further: potency means the concentration at half of the fitted maximal effect; nearly all actives have a fitted effect of over 65% in size
How it was run: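 Viability measured as metabolically active cells via CellTiter-Glo luminescence following 48 hours of compound exposure, 11-point dilutions in confirmatory testing. 500-1,000 cells/well plated 5 hours before dosing; controls were DMSO and 2.3 µM bortezomib.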

[9] = qHTS of pediatric cancer cell lines to identify multiple opportunities for drug repurposing: Primary screen for NB1643 cells (AID 1347099); further: potency means the concentration at half of the fitted maximal effect; nearly all actives have a fitted effect of over 50% in size
How it was run: as §1

[10] = qHTS of pediatric cancer cell lines to identify multiple opportunities for drug repurposing: Primary screen for Rh18 cells (AID 1347102); further: nearly all actives have a fitted effect of over 65% in size; further: potency means the concentration at half of the fitted maximal effect
How it was run: as §2

[11] = qHTS of pediatric cancer cell lines to identify multiple opportunities for drug repurposing: Primary screen for OHS-50 cells (AID 1347103); further: potency means the concentration at half of the fitted maximal effect; nearly all actives have a fitted effect of over 40% in size
How it was run: as §2

[12] = qHTS of pediatric cancer cell lines to identify multiple opportunities for drug repurposing: Primary screen for RD cells (AID 1347104); further: potency means the concentration at half of the fitted maximal effect; nearly all actives have a fitted effect of over 55% in size
How it was run: as §1

[13] = qHTS of pediatric cancer cell lines to identify multiple opportunities for drug repurposing: Primary screen for control Hh wild type fibroblast cells (AID 1347106);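 further: series mostly up to about 46 µM; a drop in luminescence marks cytotoxicity and a rise apparent proliferation; nearly all actives have a fitted effect of over 55% in size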
How it was run: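 Viability after 48 h compound treatment at 37C, 500-1,000 cells/well, read as ATP luminescence with CellTiter-Glo. Primary screens used 11-point (MIPE, 0.78 nM-46 µM) or 8-point (NPC, 0.59 nM-46 µM) final concentrations; follow-up screens used 11-point dilutions.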

[14] = qHTS of pediatric cancer cell lines to identify multiple opportunities for drug repurposing: Primary screen for SK-N-SH cells (AID 1347098); further: potency means the concentration at half of the fitted maximal effect; nearly all actives have a fitted effect of over 65% in size
How it was run: as §2

[15] = qHTS of pediatric cancer cell lines to identify multiple opportunities for drug repurposing: Primary screen for Rh41 cells (AID 1347108); further: potency means the concentration at half of the fitted maximal effect; nearly all actives have a fitted effect of over 70% in size
How it was run: as §1

[16] = qHTS of pediatric cancer cell lines to identify multiple opportunities for drug repurposing: Confirmatory screen for NB1643 cells (AID 1347109); further: potency means the concentration at half of the fitted maximal effect; nearly all actives have a fitted effect of over 45% in size
How it was run: as §2

[17] = qHTS of pediatric cancer cell lines to identify multiple opportunities for drug repurposing: Confirmatory screen for SK-N-MC cells (AID 1347111);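 further: potency means the concentration at half of the fitted maximal effect; cells exposed to compound for 48 h before the readout; nearly all actives have a fitted effect of over 70% in size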
How it was run: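 Seed 500-1,000 cells/well; rest 5 h at 37 degrees C. Pin-transfer compounds, 11-point titration. Incubate 48 h. Add CellTiter-Glo, 15 min RT, read luminescence.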

[18] = qHTS of pediatric cancer cell lines to identify multiple opportunities for drug repurposing: Confirmatory screen for LAN-5 cells (AID 1347113)
How it was run: as §2

[19] = qHTS of pediatric cancer cell lines to identify multiple opportunities for drug repurposing: Confirmatory screen for NB-EBc1 cells (AID 1347115);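 further: potency means the concentration at half of the fitted maximal effect; cells exposed to compound for 48 h before the viability read; nearly all actives have a fitted effect of over 45% in size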
How it was run: as §2

Measured: Potency

CN[C@H]1CCc2cc(OC)c(OC)c(OC)c2-c2ccc(OC)c(=O)cc21
active: [1] 0.0037 µM | [2] 0.0023 µM | [3] 0.0039 µM | [6] 0.104 µM | [7] 0.147 µM | [8] 0.0465 µM
inactive: [4] | [5]

COc1cc2ncnc(Nc3ccc(F)c(Cl)c3)c2cc1NC(=O)C=CCN1CCCCC1
inactive: [4] | [13]
active: [1] 16.6 µM | [9] 14.8 µM | [2] 14.8 µM | [3] 24.3 µM | [10] 18.7 µM | [11] 7.69 µM | [12] 29.6 µM

CC(C)(C)c1cnc(CSc2cnc(NC(=O)C3CCNCC3)s2)o1
inactive: [5]
active: [1] 0.743 µM | [14] 1.52 µM | [3] 0.432 µM | [12] 0.264 µM | [15] 0.59 µM | [16] 0.165 µM | [6] 0.414 µM | [17] 0.329 µM | [7] 0.369 µM | [18] 0.261 µM | [8] 1.17 µM

CS(=O)(=O)N1CCN(Cc2cc3nc(-c4cccc5[nH]ncc45)nc(N4CCOCC4)c3s2)CC1
active: [1] 0.0526 µM | [9] 0.833 µM | [2] 1.05 µM | [10] 1.32 µM | [11] 0.0769 µM | [12] 1.05 µM | [4] 0.0935 µM | [16] 8.51 µM | [6] 3.39 µM | [17] 1.7 µM | [18] 1.91 µM | [19] 6.03 µM

C=C1C(=CC=C2CCCC3(C)[C@@H]([C@H](C)C=CC=CC(O)(CC)CC)CC[C@@H]23)C[C@@H](O)C[C@@H]1O (some centres undefined)
inactive: [10] | [4] | [13]
active: [9] 14.8 µM | [2] 14.8 µM | [11] 24.3 µM | [12] 26.4 µM | [15] 18.7 µM

C[C@@H]1CN(CC(=O)Nc2ccc3c(c2)Cc2cccc(-c4cc(=O)cc(N5CCOCC5)o4)c2S3)C[C@H](C)O1
active: [1] 10.5 µM | [2] 18.7 µM | [10] 18.7 µM | [11] 21.7 µM
inactive: [13]
